# Assay results: the supplement of paper PMC8728848
# Only a selection was taken, and the strongest signals are over-represented in it overall.
# B1: Dectin-1 (Mus musculus), Q6QLQ4 (protein)
# chain: EYGHNSGRNPEEKDNFLSRNKENHKPTESSLDEKVAPSKASQTTGGFSQPCLPNWIMHGKSCYLFSFSGNSWYGSKRHCSQLGAHLLKIDNSKEFEFIESQTSSHRINAFWIGLSRNQSEGPWFWEDGSAFFPNSFQVRNTAPQESLLHNCVWIHGSEVYNQICNTSSYSICEKEL
# B2: DC-SIGNR (Homo sapiens), Q9H2X3 (protein)
# chain: QVSKVPSSLSQEQSEQDAIYQNLTQLKAAVGELSEKSKLQEIYQELTQLKAAVGELPEKSKLQEIYQELTRLKAAVGELPEKSKLQEIYQELTRLKAAVGELPEKSKLQEIYQELTRLKAAVGELPEKSKLQEIYQELTELKAAVGELPEKSKLQEIYQELTQLKAAVGELPDQSKQQQIYQELTDLKTAFERLCRHCPKDWTFFQGNCYFMSNSQRNWHDSVTACQEVRAQLVVIKTAEEQNFLQLQTSRSNRFSWMGLSDLNQEGTWQWVDGSPLSPSFQRYWNSGEPNNSGNEDCAEFSGSGWNDNRCDVDNYWICKKPAACFRDE
# B3: Dectin-1 (Homo sapiens), Q9BXN2 (protein)
# chain: TMAIWRSNSGSNTLENGYFLSRNKENHSQPTQSSLEDSVTPTKAVKTTGVLSSPCPPNWIIYEKSCYLFSMSLNSWDGSKRQCWQLGSNLLKIDSSNELGFIVKQVSSQPDNSFWIGLSRPQTEVPWLWEDGSTFSSNLFQIRTTATQENPSPNCVWIHVSVIYDQLCSVPSYSICEKKFSM
# Assays:
# Test in all cases: glycan array binding signal (z-score within array); higher = stronger binding
# Conditions in all cases: glycan notation: IUPAC condensed, linker removed
# [1] = target: Glc(a1-6)Glc(a1-6)Glc(a1-6)Glc(a1-6)Glc(a1-6)Glc(a1-6)Glc(a1-6)Glc
# Method in brief: (§1)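 Negative Z-scores can be read as non-binding. The Z-score is calculated within each array and then averaged across arrays of one protein sequence at different concentrations or buffers and across linkers. Arrays, 3228 in all, were curated from the Consortium for Functional Glycomics database and kept only where the protein sequence was available.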
# [2] = target: Glc(b1-2)Glc(b1-2)Glc(b1-2)Glc(b1-2)Glc(b1-2)Glc(b1-2)Glc(b1-2)Glc
# Method in brief: as §1
# [3] = target: Glc(b1-2)Glc(b1-2)Glc(b1-2)Glc(b1-2)Glc(b1-2)Glc(b1-2)Glc(b1-2)Glc(b1-2)Glc(b1-2)Glc(b1-2)Glc
# Method in brief: as §1
# [4] = target: Glc(b1-2)Glc(b1-2)Glc(b1-2)Glc(b1-2)Glc(b1-2)Glc(b1-2)Glc(b1-2)Glc(b1-2)Glc(b1-2)Glc(b1-2)Glc(b1-2)Glc(b1-2)Glc
# Method in brief: as §1
# [5] = target: Glc(b1-3)Glc(b1-3)Glc(b1-3)Glc(b1-3)Glc(b1-3)Glc(b1-3)Glc(b1-3)Glc(b1-3)Glc(b1-3)Glc(b1-3)Glc
# Method in brief: as §1
# [6] = target: Glc(b1-3)Glc(b1-3)Glc(b1-3)Glc(b1-3)Glc(b1-3)Glc(b1-3)Glc(b1-3)Glc(b1-3)Glc(b1-3)Glc(b1-3)Glc(b1-3)Glc
# Method in brief: as §1
# [7] = target: Glc(b1-3)Glc(b1-3)Glc(b1-3)Glc(b1-3)Glc(b1-3)Glc(b1-3)Glc(b1-3)Glc(b1-3)Glc(b1-3)Glc(b1-3)Glc(b1-3)Glc(b1-3)Glc
# Method in brief: as §1
# [8] = target: Glc(b1-3)Glc(b1-3)Glc(b1-3)[Glc(b1-6)]Glc(b1-3)Glc(b1-3)Glc(b1-3)Glc(b1-3)[Glc(b1-6)]Glc(b1-3)Glc
# Method in brief: as §1
# Glc(b1-3)Glc(b1-4)Glc = target: Glc(b1-3)Glc(b1-4)Glc
# Method in brief: as §1
# [9] = target: Glc(b1-6)Glc(b1-6)Glc(b1-6)Glc(b1-6)Glc(b1-6)Glc(b1-6)Glc(b1-6)Glc(b1-6)Glc(b1-6)Glc(b1-6)Glc
# Method in brief: as §1
# [10] = target: Man(b1-4)Man(b1-4)Man(b1-4)Man
# Method in brief: as §1
# [11] = target: Glc(b1-2)Glc(b1-2)Glc(b1-2)Glc(b1-2)Glc(b1-2)Glc(b1-2)Glc(b1-2)Glc(b1-2)Glc
# Method in brief: as §1
# Glc(a1-4)Glc = target: Glc(a1-4)Glc
# Method in brief: as §1
# Glc(a1-6)Glc = target: Glc(a1-6)Glc
# Method in brief: as §1
# [12] = target: Glc(b1-2)Glc(b1-2)Glc(b1-2)Glc(b1-2)Glc
# Method in brief: as §1
# [13] = target: Glc(b1-3)Glc(b1-3)Glc(b1-3)Glc(b1-3)Glc
# Method in brief: as §1
# [14] = target: Glc(b1-3)Glc(b1-3)Glc(b1-3)Glc(b1-3)Glc(b1-3)Glc(b1-3)Glc(b1-3)[Glc(b1-6)]Glc(b1-3)Glc
# Method in brief: as §1
# [15] = target: Glc(b1-4)Glc(b1-4)Glc(b1-4)Glc(b1-4)Glc(b1-4)Glc(b1-4)Glc(b1-4)Glc(b1-4)Glc
# Method in brief: as §1
# [16] = target: Glc(b1-6)Glc(b1-6)Glc(b1-6)Glc(b1-6)Glc(b1-6)Glc(b1-6)Glc(b1-6)Glc
# Method in brief: as §1
# [17] = target: Glc(b1-6)Glc(b1-6)Glc(b1-6)Glc(b1-6)Glc(b1-6)Glc(b1-6)Glc(b1-6)Glc(b1-6)Glc
# Method in brief: as §1
binder,measurement,setting,value
B1,glycan array binding signal (z-score),[1],-0.161
same,glycan array binding signal (z-score),[2],-0.206
same,glycan array binding signal (z-score),[3],-0.206
same,glycan array binding signal (z-score),[4],-0.182
same,glycan array binding signal (z-score),[5],0.83
same,glycan array binding signal (z-score),[6],5.77
same,glycan array binding signal (z-score),[7],6.71
same,glycan array binding signal (z-score),[8],-0.182
same,glycan array binding signal (z-score),Glc(b1-3)Glc(b1-4)Glc,-0.182
same,glycan array binding signal (z-score),[9],-0.13
same,glycan array binding signal (z-score),[10],-0.038
B2,glycan array binding signal (z-score),[11],1.64
same,glycan array binding signal (z-score),[7],-0.981
B3,glycan array binding signal (z-score),Glc(a1-4)Glc,-0.145
same,glycan array binding signal (z-score),Glc(a1-6)Glc,-0.145
same,glycan array binding signal (z-score),[12],-0.145
same,glycan array binding signal (z-score),[13],-0.145
same,glycan array binding signal (z-score),[5],0.976
same,glycan array binding signal (z-score),[6],5
same,glycan array binding signal (z-score),[7],9.53
same,glycan array binding signal (z-score),[14],-0.145
same,glycan array binding signal (z-score),[15],-0.145
same,glycan array binding signal (z-score),[16],-0.145
same,glycan array binding signal (z-score),[17],-0.145
same,glycan array binding signal (z-score),[10],-0.082
